This is a sample that favours compounds with a hit; in the whole collection about 27% have one here.
CYP2C19 inh: blocks human cytochrome P450 2C19. P33261. inhibition, % at 5 µM. CYP2C19 Supersomes, luciferin-H EGE luminescence, 30 min. 96,000 compounds, 21% hits;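 active = CYP2C19 inhibition above a set limit at 5 µM in the primary screen, cut at about 50% in these data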;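 also: plate controls were negative control wells for no effect and 2.5 mM tranylcypromine positive control for full effect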
CYP2C9 inhib: blocks human cytochrome P450 2C9. CYP2C9 Supersomes, luciferin-H conversion, luminescence. inhibition, % at 5 µM. 96,000 compounds, 20% hits;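 active = blocking of liver enzyme CYP2C9 beyond about 50% at 5 µM, limit read from the data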
Target sequence (P11712 whole entry, looked up): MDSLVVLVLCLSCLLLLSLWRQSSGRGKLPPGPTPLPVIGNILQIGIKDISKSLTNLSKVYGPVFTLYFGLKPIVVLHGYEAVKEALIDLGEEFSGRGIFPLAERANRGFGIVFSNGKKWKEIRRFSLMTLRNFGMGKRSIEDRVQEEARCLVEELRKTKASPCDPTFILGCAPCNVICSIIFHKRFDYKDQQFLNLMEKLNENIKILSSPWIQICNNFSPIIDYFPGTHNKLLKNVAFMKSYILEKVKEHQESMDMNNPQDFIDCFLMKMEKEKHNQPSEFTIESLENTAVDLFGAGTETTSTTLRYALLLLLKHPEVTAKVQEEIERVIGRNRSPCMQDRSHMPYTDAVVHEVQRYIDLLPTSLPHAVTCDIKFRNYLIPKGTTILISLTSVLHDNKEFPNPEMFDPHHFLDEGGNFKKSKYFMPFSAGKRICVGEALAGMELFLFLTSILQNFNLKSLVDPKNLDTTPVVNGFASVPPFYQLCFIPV
CYP2C19 activ: cytochrome P450 2C19 (human) activation; activation factor at 5 µM; P33261; 96,000 tested, under 10 active; recombinant CYP2C19, luciferin-H EGE luminescence; hits give high values; 0 = fully inhibited enzyme, 1 = untreated enzyme;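 active = activation factor of at least 2 at 5 µM in the primary screen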;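 also: 0 = wells with 2.5 mM tranylcypromine and 1 = vehicle-only wells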
sEH act: activators of human soluble epoxide hydrolase. activation, % at 2 µM. P34913. AID 717. 91,000 compounds, 0.04% hits. purified human sEH enzymatic activity, activator screen; in the data active = activation above about 37%
sEH inh: soluble epoxide hydrolase (human) inhibition; inhibition, % at 2 µM; P34913; 91,000 compounds, 0.34% hits; recombinant human sEH enzymatic activity assay; AID 707; in the data active = inhibition above about 80%
CYP2C9 activ: increases human cytochrome P450 2C9 activity; P11712; 96,000 compounds, 1.4% hits; activation factor at 5 µM; recombinant CYP2C9, luciferin-H conversion, luminescence; hits give high values; factor 1 = untreated enzyme, 0 = blocked;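 active = activation factor of 2 or more for CYP2C9 at a 5 µM dose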;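 also: 0 = sulfaphenazole-blocked wells and 1 = vehicle-only wells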
The depositor's hits bear a star; nt = no result shown.

SMILES	CYP2C19 inh	CYP2C9 inhib	CYP2C19 activ	sEH act	sEH inh	CYP2C9 activ
c1ccc(-c2ccc(-n3ccnc3)cc2)cc1	98.9*	89.6*	0	1.9	-0.1	0.1
O=C(O)C1CSC(CCc2ccccc2)N1 (centres undefined)	8.6	-7.1	0.9	nt	nt	1.1
c1cncc(-c2nnc(C3CCCCC3)o2)c1	12.7	8.4	0.9	2.7	-3.1	0.9
O=C(Cn1[nH]c(=O)c2ccccc2c1=O)NC1CCCCCC1	24.9	0.6	0.8	-67.0	68.0	1
Cc1onc(-c2ccccc2Cl)c1C(=O)Nc1cccc2cccnc12	76.0*	45.6	0.2	-5.7	5.6	0.5
Cc1cc(NC(=O)c2cc(S(=O)(=O)N3CCCCC3)ccc2C)n(-c2ccccn2)n1	31.6	64.4*	0.7	0.4	1.7	0.4
Cn1c2c(c(=O)n(C)c1=O)C1c3cc(Cl)ccc3OCC1CO2 (centres undefined)	69.0*	6.6	0.3	6.5	-4.1	0.9
CCc1c(C(=O)Nc2cc(C)cc(C)c2)[nH]c(C)c1C(C)=O	44.3	59.7*	0.6	-23.6	23.5	0.4
COc1ccccc1NC(=O)Cc1cccs1	37.2	-41.6	0.6	4.7	-5.3	1.4
COc1ccc(Cc2nc(-c3ccc(Br)o3)no2)cc1OC	87.7*	64.9*	0.1	12.8	-15.8	0.4
CCOC(=O)C1CCN(C(=O)Cc2ccc(OC)c(OC)c2)CC1	23.2	-16.0	0.8	0.8	-0.6	1.2
COC(=O)c1c(NC(=O)C2CC(=O)NN2Cc2ccccc2)sc(C)c1C (centres undefined)	85.5*	82.3*	0.1	9.5	-8.8	0.2
CC(C)(C)C(=O)C(CO)(Oc1ccc(Cl)cc1)n1cncn1 (centres undefined)	92.8*	76.7*	0.1	nt	nt	0.2
Cc1ccccc1OCCSc1nnc(C)n1-c1ccccc1	34.5	23.8	0.7	7.7	-10.9	0.8
COc1ccc(-n2c(=S)[nH]c3cc(C(=O)NCCCN4CCCC4=O)ccc3c2=O)c(OC)c1	-7.3	-0.5	1.1	-74.7	74.8	1
O=C(Nc1ccc2c(c1)OCCO2)C1CCN(S(=O)(=O)c2ccc(Br)s2)CC1	49.3	0.5	0.5	-34.8	35.7	1
c1ccc(-c2nn3c(C4CCCCC4)nnc3s2)cc1	20.7	37.7	0.8	5.2	-5.3	0.6
CCCc1nc(SCc2ccc(Cl)cc2Cl)n[nH]1	84.0*	27.0	0.2	-1.4	0.3	0.7
CN(C)S(=O)(=O)c1ccc(N2CCN(S(=O)(=O)c3ccc(F)cc3)CC2)c(Cl)c1	11.5	10.9	0.9	2.8	-5.3	0.9
CC(C)N(CCNC(=O)c1cn(C)c2ccc(S(=O)(=O)N(C)C)cc2c1=O)Cc1ccccc1	10.6	51.4*	0.9	nt	nt	0.5
Nc1ccc(C(=O)c2ccccc2C(=O)O)cc1Cl	6.9	1.2	0.9	3.4	-3.3	1
COc1ccccc1NC(=O)Cn1nnc(-c2ccccc2NC(=O)c2cc3ccccc3oc2=O)n1	-4.4	23.9	1	0.9	0.1	0.8
CCN(c1cccc(C)c1)S(=O)(=O)c1c(C)[nH]c(=O)[nH]c1=O	-3.7	-29.4	1	0.9	1.0	1.3
Cc1ccc2cc(COC(=O)c3ccncc3)c(=O)[nH]c2c1	92.3*	65.6*	0.1	nt	nt	0.3
Cc1c(NC(=O)c2cnn3c2NC(c2ccco2)CC3C(F)(F)F)c(=O)n(-c2ccccc2)n1C (centres undefined)	-12.2	17.9	1.1	-2.0	7.0	0.8
SMILES	CYP2C19 inh	CYP2C9 inhib	CYP2C19 activ	sEH act	sEH inh	CYP2C9 activ
COc1ccccc1NC(=O)CN(C)S(=O)(=O)c1ccc(F)cc1	55.9*	-128.7	0.4	-10.9	12.9	2.3*
CC1Cc2ccccc2N1C(=O)CSc1nnnn1C(C)C (centres undefined)	40.2	51.7*	0.6	3.3	-4.9	0.5
COc1cc(OC)cc(C(=O)Nc2ccc(-n3cnnn3)c(C)c2)c1	83.1*	92.3*	0.2	-17.0	18.1	0.1
Cc1ccc(CNC(=O)CCCn2c(=O)c3ccccc3n(CC(=O)NCc3ccco3)c2=O)cc1	nt	nt	nt	0.1	5.0	nt
Cc1cc(-c2nc3cccnc3s2)ccc1NS(=O)(=O)c1ccc2c(c1)OCCO2	30.6	96.2*	0.7	11.6	-13.4	0
Cc1ccc(C)c(NC(=O)CSc2ncnc3nc[nH]c23)c1	4.6	-3.2	1	13.9	-16.2	1
Cn1nnnc1SCCNCC#Cc1ccccc1	85.3*	26.0	0.1	-4.1	4.2	0.7
CC(O)CNc1nc2ccccc2n1-c1ncnc2sc3c(c12)CCC3 (centres undefined)	38.5	44.5	0.6	16.0	-17.5	0.6
O=C(Nc1ccc(Cl)c(Cl)c1)c1csc(-c2ccccc2)n1	-10.4	-12.9	1.1	-8.7	8.3	1.1
Cc1c(-c2nc(N)nc(Nc3ccccc3)n2)oc2ccccc12	22.6	83.7*	0.8	-2.5	1.1	0.2
Cc1cc(C(=O)CSc2nnnn2-c2ccccc2)c(C)n1CCc1ccccc1	50.5*	-5.5	0.5	4.2	-4.0	1.1
COc1ccc(-n2nnnc2-c2cnc3cc4c(cc3c2C)OCO4)cc1	31.3	45.9	0.7	5.9	-3.2	0.5
Cc1cc(C)c2cccc(NC(=S)NC(=O)c3ccccc3)c2n1	-5.8	-25.0	1.1	5.7	-2.4	1.3
CSc1nc2ccc(Nc3nc(N4CCOCC4)nc(N4CCOCC4)n3)cc2s1	48.9	15.1	0.5	nt	nt	0.8
CCN1CCN(C(c2nnnn2Cc2ccc3c(c2)OCO3)C(C)C)CC1 (centres undefined)	nt	nt	nt	-12.7	16.3	nt
O=S(=O)(Nc1nc2ccccc2[nH]1)c1ccc(Cl)cc1	58.0*	5.7	0.4	1.1	-2.1	0.9
Nc1nc(CN2CCCCCC2)nc(Nc2ccccc2)n1	11.4	0.6	0.9	7.6	-3.9	1
Fc1cccc2sc(N3CCOCC3)nc12	nt	nt	nt	5.3	-5.8	nt
COc1cccc(CNc2nc3nc(C)cc(=O)n3[nH]2)c1	-7.0	4.5	1.1	2.5	-1.6	1
COc1ccc(OC)c(S(=O)(=O)Nc2cc(Cl)cc(Cl)c2)c1	nt	nt	nt	-5.5	8.5	nt
Cc1cc(C(=O)Cn2nnc3ccccc3c2=O)c(C)n1Cc1cccs1	97.3*	71.1*	0	-3.3	2.2	0.3
NC(=O)c1c(NC(=O)COC(=O)CSc2nnc(-c3ccc(Cl)cc3)o2)sc2c1CCC2	27.8	79.1*	0.7	0.9	-3.1	0.2
COc1cc(NC(=O)CCN2CCN(c3ccccc3F)CC2)cc(OC)c1	33.7	62.9*	0.7	nt	nt	0.4
Cc1ccc(C)c(N2CCN(S(=O)(=O)c3ccc4c(c3)OCCO4)CC2)c1	81.0*	89.6*	0.2	5.1	-4.8	0.1
